From the supplement of paper PMC8728848
The entries come from a sample that favours the strongest signals as a whole.

Key:
Experiment in all cases: glycan array binding signal (z-score within array); higher = stronger binding
Details in all cases: glycan notation: IUPAC condensed, linker removed
Fuc(a1-2)Gal(b1-3)GalNAc = biological target: Fuc(a1-2)Gal(b1-3)GalNAc
In short: (§1)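 The binding signal is a Z-score computed within each array and averaged over linkers. Arrays of the same protein sequence at different concentrations or buffers were also averaged together. Data originate from 3228 arrays in the Consortium for Functional Glycomics database, kept only where the protein sequence was available.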

[1] = biological target: Fuc(a1-2)Gal(b1-3)GlcNAc(b1-2)Man(a1-3)[Fuc(a1-2)Gal(b1-3)GlcNAc(b1-2)Man(a1-6)]Man(b1-4)GlcNAc(b1-4)GlcNAc
In short: as §1

[2] = biological target: Fuc(a1-2)Gal(b1-3)GlcNAc(b1-2)Man(a1-3)[Fuc(a1-2)Gal(b1-3)GlcNAc(b1-2)Man(a1-6)]Man(b1-4)GlcNAc(b1-4)[Fuc(a1-6)]GlcNAc
In short: as §1

[3] = biological target: Fuc(a1-2)Gal(b1-3)[Fuc(a1-4)]GlcNAc(b1-2)Man(a1-3)[Fuc(a1-2)Gal(b1-3)[Fuc(a1-4)]GlcNAc(b1-2)Man(a1-6)]Man(b1-4)GlcNAc(b1-4)GlcNAc
In short: as §1

[4] = biological target: Fuc(a1-2)Gal(b1-4)Fuc(a1-3)]GlcNAc(b1-2)Man(a1-3)[Fuc(a1-2)Gal(b1-4)[Fuc(a1-3)]GlcNAc(b1-2)Man(a1-6)]Man(b1-4)GlcNAc(b1-4)GlcNAc
In short: as §1

[5] = biological target: Fuc(a1-2)Gal(b1-4)[Fuc(a1-3)]GlcNAc(b1-3)GalNAc
In short: as §1

[6] = biological target: Fuc(a1-2)[GalNAc(a1-3)]Gal(b1-3)GalNAc(b1-3)Gal(a1-4)Gal(b1-4)Glc
In short: as §1

[7] = biological target: Fuc(a1-2)[GalNAc(a1-3)]Gal(b1-4)GlcNAc(b1-3)GalNAc
In short: as §1

[8] = biological target: Fuc(a1-2)[GalNAc(a1-3)]Gal(b1-4)[Fuc(a1-3)]GlcNAc
In short: as §1

[9] = biological target: Fuc(a1-3)[Gal3S(b1-4)]GlcNAc6S
In short: as §1

[10] = biological target: Fuc(a1-3)[GalNAc(b1-4)]GlcNAc
In short: as §1

[11] = biological target: Gal(a1-3)Gal(b1-4)GlcNAc(b1-2)Man
In short: as §1

[12] = biological target: Gal(a1-3)Gal(b1-4)GlcNAc(b1-6)GalNAc
In short: as §1

[13] = biological target: Gal(a1-3)[Gal(a1-4)]Gal(b1-4)GlcNAc
In short: as §1

Gal(a1-6)Glc = biological target: Gal(a1-6)Glc
In short: as §1

[14] = biological target: Gal(b1-3)GalNAc(b1-4)[Neu5Ac(a2-3)]Gal(b1-4)Glc
In short: as §1

[15] = biological target: Gal(b1-3)GlcNAc(b1-3)Gal(b1-4)GlcNAc(b1-2)[Gal(b1-3)GlcNAc(b1-3)Gal(b1-4)GlcNAc(b1-6)]Man(a1-6)[Gal(b1-3)GlcNAc(b1-3)Gal(b1-4)GlcNAc(b1-2)Man(a1-3)]Man(b1-4)GlcNAc(b1-4)[Fuc(a1-6)]GlcNAc
In short: as §1

[16] = biological target: Gal(b1-3)GlcNAc(b1-3)GalNAc
In short: as §1

[17] = biological target: Gal(b1-3)[Fuc(a1-4)]GlcNAc(b1-3)Gal(b1-4)GlcNAc
In short: as §1

[18] = biological target: Gal(b1-4)GlcNAc(b1-2)Man(a1-3)[Gal(b1-4)GlcNAc(b1-2)Man(a1-6)]Man(b1-4)GlcNAc(b1-4)GlcNAc
In short: as §1

[19] = biological target: Gal(b1-4)GlcNAc(b1-2)Man(a1-3)[GlcNAc(b1-2)Man(a1-6)]Man(b1-4)GlcNAc(b1-4)GlcNAc
In short: as §1

[20] = biological target: Gal(b1-4)GlcNAc(b1-2)Man(a1-3)[GlcNAc(b1-4)][Gal(b1-4)GlcNAc(b1-2)Man(a1-6)]Man(b1-4)GlcNAc(b1-4)GlcNAc
In short: as §1

[21] = biological target: Gal(b1-4)GlcNAc(b1-2)[Gal(b1-4)GlcNAc(b1-4)]Man(a1-3)[GlcNAc(b1-4)][Gal(b1-4)GlcNAc(b1-2)[Gal(b1-4)GlcNAc(b1-6)]Man(a1-6)]Man(b1-4)GlcNAc(b1-4)[Fuc(a1-6)]GlcNAc
In short: as §1

[22] = biological target: Gal(b1-4)GlcNAc(b1-3)Gal(b1-4)GlcNAc(b1-2)[Gal(b1-4)GlcNAc(b1-3)Gal(b1-4)GlcNAc(b1-6)]Man(a1-6)[Gal(b1-4)GlcNAc(b1-3)Gal(b1-4)GlcNAc(b1-2)Man(a1-3)]Man(b1-4)GlcNAc(b1-4)GlcNAc
In short: as §1

[23] = biological target: Gal(b1-4)GlcNAc(b1-3)Gal(b1-4)GlcNAc(b1-2)[Gal(b1-4)GlcNAc(b1-3)Gal(b1-4)GlcNAc(b1-6)]Man(a1-6)[Gal(b1-4)GlcNAc(b1-3)Gal(b1-4)GlcNAc(b1-2)Man(a1-3)]Man(b1-4)GlcNAc(b1-4)[Fuc(a1-6)]GlcNAc
In short: as §1

[24] = biological target: Gal(b1-4)GlcNAc(b1-3)Gal(b1-4)GlcNAc(b1-3)Gal(b1-4)GlcNAc(b1-3)Gal(b1-4)GlcNAc(b1-2)Man(a1-3)[Gal(b1-4)GlcNAc(b1-3)Gal(b1-4)GlcNAc(b1-3)Gal(b1-4)GlcNAc(b1-3)Gal(b1-4)GlcNAc(b1-2)Man(a1-6)]Man(b1-4)GlcNAc(b1-4)[Fuc(a1-6)]GlcNAc
In short: as §1

[25] = biological target: Gal(b1-4)GlcNAc(b1-3)Gal(b1-4)GlcNAc(b1-3)Gal(b1-4)GlcNAc(b1-3)Gal(b1-4)GlcNAc(b1-3)Gal(b1-4)GlcNAc(b1-2)Man(a1-3)[Gal(b1-4)GlcNAc(b1-3)Gal(b1-4)GlcNAc(b1-3)Gal(b1-4)GlcNAc(b1-3)Gal(b1-4)GlcNAc(b1-3)Gal(b1-4)GlcNAc(b1-2)Man(a1-6)]Man(b1-4)GlcNAc(b1-4)GlcNAc
In short: as §1

B1: LlpA1 (Pseudomonas fluorescens), Q4KHC3 (protein)
chain: MGSSHHHHHHSSGLVPRGSHMAWIRYDFTDNGSSVLPARYYMAPNQYLQSPNKRFKLLFQADGNLALYDGAQLAWVADQNTPFTNVSKGNKKDPMMVFMNYGFVLDDPLRGRIWSTTPSDPTMGSREDASLRAFTQVQDDGNIVTVDTIPHWYAPNGRVFTPAVGAAMIIGGTTELVPGQFYSAGEHSLVFQGDGNLVVYGPNSSVIWATYTQNKGGVRCVMQEDGNLVIYAANNGVVWQSGTGGHPGATIRLQANGSFTIVTERPVWARFGYTPTIKPPRVFYPDHKWKTGSYTWNNVF
In the case of B1, the “glycan array binding signal (z-score)” value (Fuc(a1-2)Gal(b1-3)GalNAc) is reported as -0.757, the “glycan array binding signal (z-score)” value [1] is reported as 3.75 and the “glycan array binding signal (z-score)” value [2] is reported as -0.133. For the same binder, the “glycan array binding signal (z-score)” value [3] was 3.21, the “glycan array binding signal (z-score)” value [4] was 3.1 and the “glycan array binding signal (z-score)” value [5] was 2.56. The “glycan array binding signal (z-score)” value [6] was 0.171, the “glycan array binding signal (z-score)” value [7] was -0.468 and the “glycan array binding signal (z-score)” value [8] was 0.114. The “glycan array binding signal (z-score)” value [9] was -0.653, the “glycan array binding signal (z-score)” value [10] was -0.611 and the “glycan array binding signal (z-score)” value [11] was -0.521. The “glycan array binding signal (z-score)” value [12] was 0.065, the “glycan array binding signal (z-score)” value [13] was 2.71 and the “glycan array binding signal (z-score)” value (Gal(a1-6)Glc) was 0.047. The “glycan array binding signal (z-score)” value [14] was -0.058, the “glycan array binding signal (z-score)” value [15] was 0.631 and the “glycan array binding signal (z-score)” value [16] was -0.529. For the same binder, the “glycan array binding signal (z-score)” value [17] was -0.53, the “glycan array binding signal (z-score)” value [18] was -0.071 and the “glycan array binding signal (z-score)” value [19] was 0.504. The “glycan array binding signal (z-score)” value [20] was -0.797, the “glycan array binding signal (z-score)” value [21] was 2.29 and the “glycan array binding signal (z-score)” value [22] was 2.3. The “glycan array binding signal (z-score)” value [23] was 1.19, the “glycan array binding signal (z-score)” value [24] was 1.12 and the “glycan array binding signal (z-score)” value [25] was 2.15.
